Laboratory results taken from PubChem BioAssay (EPA / NIEHS).
Records with an inconclusive call do not appear. Calls of active or inactive are those of the source. How the source made its calls: active means hit-call score of the fitted dose curve at least 0.9, where 1 is the maximum; inconclusive means response in the unintended direction; inactive means score below 0.9.

Legend:
[1] = TOX21_p53_BLA_p2_viability: Viability Assessment in the Tox21 HCT-116 p53 Agonism Beta-lactamase Assay, Phase 2 (AID 2283591);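 further: compound exposure lasted 16 h at 37 °C; actives lower the ATP signal meaning cytotoxicity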
Method in brief: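 HCT116 p53-bla cells, 4000/well, dosed after 5 h plating (217-fold dilution of DMSO stocks) and incubated 16 h at 37C. Viability taken as cellular ATP by CellTiter-Glo luminescence after 30 min RT; signal loss marks cytotoxicity.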

[2] = molecular target: Cellular tumor antigen p53 (Homo sapiens) (UniProt P04637); assay: TOX21_p53_BLA_p2_ratio: Tox21 HCT-116 p53 Agonism Beta-lactamase Assay, Ratio, Phase 2 (AID 2283592)
Chain of Cellular tumor antigen p53 (Homo sapiens) (P04637 whole entry, looked up): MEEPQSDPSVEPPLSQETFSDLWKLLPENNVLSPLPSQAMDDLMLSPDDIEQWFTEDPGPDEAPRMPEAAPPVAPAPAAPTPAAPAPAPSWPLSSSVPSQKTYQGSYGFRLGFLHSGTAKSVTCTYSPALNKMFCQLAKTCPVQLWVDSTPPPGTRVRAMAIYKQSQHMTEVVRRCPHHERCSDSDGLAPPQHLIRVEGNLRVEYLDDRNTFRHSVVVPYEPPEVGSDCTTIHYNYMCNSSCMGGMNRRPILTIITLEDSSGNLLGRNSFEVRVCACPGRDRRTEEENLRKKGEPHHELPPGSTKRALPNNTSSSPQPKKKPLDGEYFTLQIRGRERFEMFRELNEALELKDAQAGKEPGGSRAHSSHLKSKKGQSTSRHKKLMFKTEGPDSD
Method in brief: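 Ratio endpoint: beta-lactamase cleavage of CCF4-AM, blue (460 nm) over green (530 nm). HCT116 reporter line; 16 h treatment, 37C; substrate 2 h RT.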

[3] = TOX21_p53_BLA_p3_viability: Viability Assessment in the Tox21 HCT-116 p53 Agonism Beta-lactamase Assay, Phase 3 (AID 2283593);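 further: cells exposed to compound for 16 h before reading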
Method in brief: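 HCT116 cells, 4000/well, dosed 5 h after plating by pin transfer (217-fold dilution from DMSO stock) and incubated 16 h at 37C, 5% CO2. Viability read as ATP luminescence with CellTiter-Glo after 30 min at room temperature.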

[4] = molecular target: Cellular tumor antigen p53 (Homo sapiens) (UniProt P04637); assay: TOX21_p53_BLA_p3_ratio: Tox21 HCT-116 p53 Agonism Beta-lactamase Assay, Ratio, Phase 3 (AID 2283596)
Method in brief: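 Cells were seeded at 4000/well, rested 5 h at 37C, then dosed with DMSO compound solutions (217-fold dilution) for 16 h. CCF4-AM substrate was loaded for 2 h at room temperature, and the 460/530 nm emission ratio was fitted for gain of signal versus DMSO.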

[5] = TOX21_p53_BLA_p4_viability: Viability Assessment in the Tox21 HCT-116 p53 Agonism Beta-lactamase Assay, Phase 4 (AID 2283597);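 further: hits lower the luminescence signal meaning cytotoxicity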
Method in brief: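 Cytotoxicity was inferred from loss of CellTiter-Glo luminescence. HCT116 cells had been dosed with compounds after 5 h plating, incubated 16 h at 37C and 5% CO2, and exposed to the CCF4-AM substrate for 2 h.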

[6] = molecular target: Cellular tumor antigen p53 (Homo sapiens) (UniProt P04637); assay: TOX21_p53_BLA_p5_ratio: Tox21 HCT-116 p53 Agonism Beta-lactamase Assay, Ratio, Phase 5 (AID 2283599)
Method in brief: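 HCT-116 p53-bla cells (4000/well) plated 5 h, dosed with compound (217-fold DMSO dilution) for 16 h at 37 C; CCF4-AM substrate 2 h at room temperature. Activity is the 460/530 nm emission ratio (405 nm excitation), fitted in gain-of-signal direction versus DMSO.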

[7] = TOX21_p53_BLA_p5_viability: Viability Assessment in the Tox21 HCT-116 p53 Agonism Beta-lactamase Assay, Phase 5 (AID 2283600)
Method in brief: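 Luciferase-coupled ATP quantitation of cells treated for 16 h (37C, 5% CO2) with test chemicals delivered in DMSO via a 217-fold dilution; 4000 cells/well; reagent incubated 30 min at room temperature before luminescence reading.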

[8] = Tanguay_ZF_120hpf_MORT_legacy: (Legacy) Oregon State University Tanguay Lab 120 Hour Post-fertilization zebrafish Assay for Mortality (AID 2283633)
Method in brief: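 Dechorionated Tropical 5D wild-type zebrafish embryos, one per well from 6 hpf, were statically exposed at 28C in the dark until 120 hpf (0.64% DMSO final). Mortality was scored as present/absent by brightfield microscopy, fitted positively versus DMSO.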

[9] = Tanguay_ZF_120hpf_AXIS_legacy: (Legacy) Oregon State University Tanguay Lab 120 Hour Post-fertilization zebrafish Assay for Body Axis Malformation (AID 2283635)
Method in brief: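 Tropical 5D wild-type zebrafish embryos, dechorionated with pronase at 4 hpf, were placed singly in wells at 6 hpf and exposed statically to test chemical (0.64% DMSO final) at 28C until 120 hpf, then scored by brightfield for body axis defects.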

[10] = Tanguay_ZF_120hpf_EYE_legacy: (Legacy) Oregon State University Tanguay Lab 120 Hour Post-fertilization zebrafish Assay for Eye Malformation (AID 2283636);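 further: binary presence or absence of eye malformation scored by brightfield in 120 hpf larvae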
Method in brief: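 5D wild-type embryos, pronase-dechorionated at 4 hpf; static exposure 6–120 hpf, 28C, dark; DMSO 0.64% final; 5uM trimethyltin chloride positive control. Binary eye-defect scoring at 120 hpf; dead embryos not scored.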

[11] = Tanguay_ZF_120hpf_SNOU_legacy: (Legacy) Oregon State University Tanguay Lab 120 Hour Post-fertilization zebrafish Assay for Snout Malformation (AID 2283637)
Method in brief: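 Binary brightfield scoring of snout malformation at 120 hpf. Dechorionated 5D wild-type embryos, one per well, static exposure from 6 hpf at 28C, sealed and dark; final DMSO 0.64% (vol/vol), DMSO as baseline; 5uM trimethyltin chloride positive control.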

[12] = Tanguay_ZF_120hpf_JAW_legacy: (Legacy) Oregon State University Tanguay Lab 120 Hour Post-fertilization zebrafish Assay for Jaw Malformation (AID 2283638)
Method in brief: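 Tropical 5D wild-type embryos, dechorionated with pronase at 4 hpf, were placed singly per well at 6 hpf and statically exposed at 28C until 120 hpf (0.64% DMSO final). Jaw malformation scored as present/absent by brightfield microscopy at 120 hpf, analyzed relative to DMSO.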

[13] = Tanguay_ZF_120hpf_OTIC_legacy: (Legacy) Oregon State University Tanguay Lab 120 Hour Post-fertilization zebrafish Assay for Otic Vesicle Malformation (AID 2283639)
Method in brief: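 Wild-type zebrafish larvae, whole-embryo exposure from early stage to 120 hpf at 28C. Binary brightfield scoring of otic vesicle morphology, fitted in the positive direction against the DMSO baseline.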

[14] = Tanguay_ZF_120hpf_BRAI_legacy: (Legacy) Oregon State University Tanguay Lab 120 Hour Post-fertilization zebrafish Assay for Brain Malformation (AID 2283641)
Method in brief: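 Tropical 5D wild-type zebrafish embryos were exposed statically in sealed, foil-covered plates at 28C until 120 hpf, with 0.64% (vol/vol) final DMSO. Brain malformation was scored present/absent by brightfield microscopy, relative to DMSO baseline.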

[15] = Tanguay_ZF_120hpf_SOMI_legacy: (Legacy) Oregon State University Tanguay Lab 120 Hour Post-fertilization zebrafish Assay for Somite Malformation (AID 2283647)
Method in brief: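 Tropical 5D wild-type zebrafish embryos, dechorionated with pronase at 4 hpf, were placed singly at 6 hpf and statically exposed until 120 hpf at 28C in 0.64% DMSO. Somite malformation was scored present/absent by brightfield microscopy versus DMSO.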

[16] = Tanguay_ZF_120hpf_PFIN_legacy: (Legacy) Oregon State University Tanguay Lab 120 Hour Post-fertilization zebrafish Assay for Pectoral Fin Malformation (AID 2283648);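 further: each larva judged yes or no for fin defect by brightfield with dead larvae skipped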
Method in brief: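 Binary pectoral fin malformation call at 120 hpf by brightfield microscopy; 5D wild-type zebrafish, chorion removed at 4 hpf, one embryo per well from 6 hpf, static exposure at 28C; DMSO (0.64% final) as baseline.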

[17] = Tanguay_ZF_120hpf_CFIN_legacy: (Legacy) Oregon State University Tanguay Lab 120 Hour Post-fertilization zebrafish Assay for Caudal Fin Malformation (AID 2283649)
Method in brief: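 Tropical 5D wild-type embryos, dechorionated with pronase at 4 hpf, were placed singly in wells at 6 hpf and statically exposed to compound at 28C until 120 hpf (0.64% DMSO). Caudal fin malformation was scored present/absent by brightfield microscopy.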

[18] = Tanguay_ZF_120hpf_PIG_legacy: (Legacy) Oregon State University Tanguay Lab 120 Hour Post-fertilization zebrafish Assay for Pigmentation Malformation (AID 2283650)
Method in brief: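 Brightfield scoring of pigmentation malformation at 120 hpf, recorded as binary present/absent per larva. Exposure: dechorionated 5D wild-type embryos, one per well, static from 6 hpf at 28C, final DMSO 0.64% (vol/vol). Dead embryos not scored.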

[19] = molecular target: Cellular tumor antigen p53 (Homo sapiens) (UniProt P04637); assay: TOX21_p53_BLA_p4_ratio: Tox21 HCT-116 p53 Agonism Beta-lactamase Assay, Ratio, Phase 4 (AID 2283601)
Method in brief: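 HCT-116 p53 beta-lactamase reporter cells (4000/well) preincubated 5 h, then compound (217-fold dilution of DMSO stock) for 16 h at 37C. CCF4-AM substrate added 2 h at room temperature; 460/530 nm emission ratio fitted upward versus DMSO.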

[20] = Tanguay_ZF_120hpf_PE_legacy: (Legacy) Oregon State University Tanguay Lab 120 Hour Post-fertilization zebrafish Assay for Pericardial Edema (AID 2283640)
Method in brief: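 Tropical 5D wild-type zebrafish embryos were exposed statically to 120 hpf at 28C, sealed and foil-covered, in 0.64% DMSO final. Pericardial edema was scored present/absent by brightfield microscopy; dead embryos were not scored.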

Measured: AC50

CC1(C)CN=C(NN=C(/C=C/c2ccc(C(F)(F)F)cc2)/C=C/c2ccc(C(F)(F)F)cc2)NC1
inactive: [5]
active: [1] 14.7 µM | [2] 20.6 µM | [3] 31.6 µM | [4] 39.5 µM | [6] 44.7 µM | [7] 46.1 µM

[N-]=[N+]=[N-]
inactive: [1] | [2] | [3] | [4] | [5] | [6] | [7] | [8] | [9] | [10] | [11] | [12] | [13] | [14] | [15] | [16] | [17] | [18]

c1nc[nH]n1
inactive: [1] | [2] | [4] | [6] | [7] | [19] | [11] | [13] | [14] | [15] | [17] | [18]

CCCCN(CCCC)N=O
inactive: [1] | [2] | [3] | [4] | [5] | [6] | [7] | [8] | [9] | [10] | [11] | [12] | [20] | [14] | [15] | [16] | [17]

CCCCOCCOP(=O)(OCCOCCCC)OCCOCCCC
inactive: [1] | [2] | [3] | [5] | [7]

O=S(=O)(c1ccc(O)cc1)c1ccc(O)cc1
inactive: [1] | [2] | [3] | [4] | [5] | [7]

CCOS(=O)(=O)OCC
inactive: [1] | [2] | [3] | [4] | [5] | [6] | [7] | [8] | [9] | [10] | [11] | [12] | [13] | [20] | [14] | [15] | [16] | [17]

CCOC(=O)c1ccccc1C(=O)OCC
inactive: [1] | [2] | [3] | [4] | [5] | [6] | [8] | [9] | [10] | [11] | [12] | [20] | [14] | [15] | [16] | [17] | [18]
